Source: PubChem BioAssay AID1159580 (chemical genetic matrix, 2015)
Where “and” joins values, the source holds several entries; their conditions need not be identical. Identical values can stand only once. Among all 5,500 compounds or so, about 2,000 (36%) were called active. Inconclusive results (about 18%) are left out. Rule as the data show it: active = normalized growth mostly below about 0.91 (no sharp cut-off); inconclusive = no clear call, values can overlap the other calls; inactive = mostly above about 0.92. This is one part of the list.

Experiment: chemical genetic growth profiling, strain panel (AID 1159580);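 also: tested at 20 µM; growth read once vehicle control cultures reached saturation at 30 °C; 1 = growth at the plate median or of vehicle wells; lower values mean less growth of the strain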
Settings: S. cerevisiae deletion strains, growth OD
[1] = locus YHR030C, strain SLT2, stronger effect = lower value
[2] = locus YHR079C, strain IRE1, stronger effect = lower value
[3] = locus YJL095W, strain BCK1, stronger effect = lower value
[4] = locus YJR066W, strain TOR1, stronger effect = lower value
[5] = locus YLR113W, strain HOG1, stronger effect = lower value
[6] = locus YNL183C, strain NPR1, stronger effect = lower value
[7] = locus YOR231W, strain MKK1, stronger effect = lower value
[8] = locus YPL256C, strain CLN2, stronger effect = lower value

Measured: normalized growth

C[C@H]1CC2C([C@@H](O)C[C@@]3(C)C2CC[C@]3(O)C(=O)COC(=O)CCC(=O)O)[C@@]2(C)C=CC(=O)C=C12 (some centres undefined)
inactive: [1] 0.999 | [2] 1.02 | [3] 1.02 | [4] 1 | [5] 1.04 | [6] 0.995 | [7] 1.06 | [8] 1.03

CC1=C2[C@H]3OC(=O)[C@@H](C)[C@@H]3CC[C@@]2(C)C=CC1=O
inactive: locus YAL013W, strain DEP1, stronger effect = lower value 1.01 | locus YAL021C, strain ccr4, stronger effect = lower value 0.97 | locus YAL026C, strain drs2, stronger effect = lower value 0.968 | locus YAL030W, strain snc1, stronger effect = lower value 0.982 | locus YBL061C, strain skt5, stronger effect = lower value 0.968 | locus YBR009C, strain hhf1, stronger effect = lower value 0.975 | locus YBR021W, strain FUR4, stronger effect = lower value 0.972 | locus YBR023C, strain chs3, stronger effect = lower value 0.953 | locus YBR171W, strain sec66, stronger effect = lower value 0.962 | locus YBR229C, strain ROT2, stronger effect = lower value 1.01 | locus YBR231C, strain swc5, stronger effect = lower value 0.992 | locus YBR279W, strain paf1, stronger effect = lower value 0.994 | locus YCL011C, strain gbp2, stronger effect = lower value 0.979 | locus YCL016C, strain dcc1, stronger effect = lower value 0.995 | locus YCL029C, strain bik1, stronger effect = lower value 1.04 | locus YCL061C, strain MRC1, stronger effect = lower value 0.976 | locus YCL069W, strain vba3, stronger effect = lower value 0.967 | locus YCR088W, strain abp1, stronger effect = lower value 0.976 | locus YDL005C, strain med2, stronger effect = lower value 0.964 | locus YDL035C, strain GPR1, stronger effect = lower value 1.02 | locus YDL040C, strain nat1, stronger effect = lower value 0.979 | locus YDL074C, strain BRE1, stronger effect = lower value 1.02 | locus YDL101C, strain DUN1, stronger effect = lower value 1.02 | locus YDL185W, strain tfp1, stronger effect = lower value 1.02 | locus YDL192W, strain arf1, stronger effect = lower value 1.03 | locus YDR001C, strain nth1, stronger effect = lower value 0.98 | locus YDR069C, strain doa4, stronger effect = lower value 0.946 | locus YDR101C, strain arx1, stronger effect = lower value 1.01 | locus YDR137W, strain rgp1, stronger effect = lower value 0.972 | locus YDR159W, strain sac3, stronger effect = lower value 0.941 | locus YDR162C, strain NBP2, stronger effect = lower value 1.02 | locus YDR195W, strain ref2 0.953 | locus YDR297W, strain sur2, stronger effect = lower value 0.968 | locus YDR318W, strain mcm21, stronger effect = lower value 1.04 | locus YDR334W, strain swr1, stronger effect = lower value 0.96 | locus YDR335W, strain msn5, stronger effect = lower value 0.987 | locus YDR388W, stronger effect = lower value 1.01 | locus YDR392W, strain spt3, stronger effect = lower value 0.99 | locus YDR502C, strain sam2, stronger effect = lower value 1.02 | locus YEL003W, strain gim4, stronger effect = lower value 0.98 | locus YEL037C, strain rad23, stronger effect = lower value 0.978 | locus YEL061C, strain CIN8 (second series), stronger effect = lower value 0.972 | locus YEL061C, strain CIN8, stronger effect = lower value 1.01 | locus YER015W, strain faa2, stronger effect = lower value 0.974 | locus YER016W, strain bim1, stronger effect = lower value 0.978 | locus YER110C, stronger effect = lower value 1.02 | locus YER111C, strain swi4, stronger effect = lower value 0.963 | locus YER155C, strain BEM2 (second series), stronger effect = lower value 0.946 | locus YER155C, strain BEM2, stronger effect = lower value 1 | locus YER167W, strain BCK2, stronger effect = lower value 1.01 | locus YFR010W, strain ubp6, stronger effect = lower value 0.953 | locus YGL078C, strain dbp3, stronger effect = lower value 1.02 | locus YGL086W, strain mad1, stronger effect = lower value 1.01 | locus YGL167C, strain pmr1, stronger effect = lower value 0.963 | locus YGL173C, strain kem1, stronger effect = lower value 0.974 | locus YGL227W, strain vid30, stronger effect = lower value 0.984 | locus YGL240W, strain doc1, stronger effect = lower value 0.963 | locus YGL248W, strain PDE1, stronger effect = lower value 1.03 | locus YGL253W, strain hxk2, stronger effect = lower value 0.98 | locus YGR078C, strain PAC10, stronger effect = lower value 1.02 | locus YGR135W, strain pre9, stronger effect = lower value 1.03 | locus YGR229C, strain SMI1, stronger effect = lower value 1.05 | locus YGR252W, strain gcn5, stronger effect = lower value 0.991 | locus YHR013C, strain ard1, stronger effect = lower value 0.956 | locus YHR027C, strain rpn1, stronger effect = lower value 0.986 | [1] 0.981 | locus YHR079C, strain IRE1 (second series), stronger effect = lower value 1.02 | [2] 1 | locus YHR094C, strain hxt1, stronger effect = lower value 1.03 | locus YHR129C, strain ARP1, stronger effect = lower value 1.01 | locus YHR142W, strain chs7, stronger effect = lower value 0.98 | locus YHR200W, strain rpn10, stronger effect = lower value 1.01 | locus YIL066C, strain RNR3, stronger effect = lower value 1.02 | locus YIL073C, strain SPO22, stronger effect = lower value 1.06 | locus YIL125W, strain kgd1, stronger effect = lower value 1.02 | locus YIR030C, strain dcg1, stronger effect = lower value 1.02 | locus YJL092W, strain hpr5, stronger effect = lower value 0.975 | locus YJL095W, strain BCK1 (second series), stronger effect = lower value 0.964 | [3] 1.03 and 0.993 | locus YJL115W, strain asf1, stronger effect = lower value 0.973 | locus YJL129C, strain trk1, stronger effect = lower value 0.962 | locus YJL134W, strain LCB3, stronger effect = lower value 1.01 | locus YJL154C, strain vps35, stronger effect = lower value 0.98 | locus YJL164C, strain tpk1, stronger effect = lower value 0.984 | locus YJL166W, strain qcr8, stronger effect = lower value 0.969 | locus YJL168C, strain set2, stronger effect = lower value 1.02 | locus YJL187C, strain SWE1 (second series), stronger effect = lower value 1.02 | locus YJL187C, strain SWE1, stronger effect = lower value 0.966 | locus YJR043C, strain POL32, stronger effect = lower value 1.01 | [4] 0.956 | locus YJR075W, strain HOC1, stronger effect = lower value 1.02 | locus YKL009W, strain mrt4, stronger effect = lower value 1.03 | locus YKL068W, stronger effect = lower value 0.995 | locus YKL085W, strain MDH1 (second series), stronger effect = lower value 1.02 | locus YKL085W, strain MDH1, stronger effect = lower value 1.02 | locus YKL160W, strain elf1, stronger effect = lower value 0.994 | locus YKL190W, strain CNB1, stronger effect = lower value 1.01 | locus YKR001C, strain vps1, stronger effect = lower value 1.03 | locus YKR026C, strain gcn3, stronger effect = lower value 0.965 | locus YKR091W, strain srl3, stronger effect = lower value 0.983 | locus YLL001W, strain dnm1, stronger effect = lower value 0.996 | locus YLL026W, stronger effect = lower value 0.995 | locus YLL041C, strain sdh2, stronger effect = lower value 0.998 | locus YLR027C, strain aat2, stronger effect = lower value 0.979 | locus YLR039C, strain RIC1, stronger effect = lower value 1.04 | locus YLR058C, strain SHM2, stronger effect = lower value 1.02 | locus YLR102C, strain apc9, stronger effect = lower value 1.03 | [5] 0.963 | locus YLR221C, strain rsa3, stronger effect = lower value 0.959 | locus YLR258W, strain gsy2, stronger effect = lower value 0.985 | locus YLR262C, strain YPT6 (second series), stronger effect = lower value 0.997 | locus YLR262C, strain YPT6, stronger effect = lower value 1.06 | locus YLR268W, strain sec22, stronger effect = lower value 1.02 | locus YLR320W, strain mms22, stronger effect = lower value 0.978 | locus YLR342W, strain FKS1 (second series), stronger effect = lower value 1.01 | locus YLR342W, strain FKS1, stronger effect = lower value 0.974 | locus YLR357W, strain rsc2, stronger effect = lower value 0.948 | locus YLR370C, strain arc18, stronger effect = lower value 0.977 | locus YLR371W, strain rom2, stronger effect = lower value 1.01 | locus YLR384C, strain iki3, stronger effect = lower value 0.96 | locus YLR418C, strain cdc73, stronger effect = lower value 1.03 | locus YML016C, strain PPZ1, stronger effect = lower value 1.02 | locus YML032C, strain rad52, stronger effect = lower value 1.02 | locus YML120C, strain ndi1, stronger effect = lower value 1.01 | locus YML124C, strain tub3, stronger effect = lower value 1.02 | locus YMR058W, strain fet3, stronger effect = lower value 0.977 | locus YMR078C, strain ctf18, stronger effect = lower value 1.04 | locus YMR125W, strain sto1, stronger effect = lower value 0.968 | locus YMR129W, stronger effect = lower value 0.997 | locus YMR205C, strain PFK2, stronger effect = lower value 0.982 | locus YMR223W, strain ubp8, stronger effect = lower value 1.01 | locus YMR231W, strain pep5, stronger effect = lower value 0.973 | locus YMR263W, strain SAP30, stronger effect = lower value 1.02 | locus YMR307W, strain GAS1, stronger effect = lower value 1.05 | locus YNL067W, strain RPL9B, stronger effect = lower value 1.02 | locus YNL071W, strain lat1, stronger effect = lower value 0.994 | locus YNL153C, strain GIM3, stronger effect = lower value 1.03 | [6] 0.951 | locus YNL209W, strain ssb2, stronger effect = lower value 0.981 | locus YNL233W, strain BNI4, stronger effect = lower value 1.02 | locus YNL248C, strain rpa49, stronger effect = lower value 0.962 | locus YNL250W, strain rad50, stronger effect = lower value 1.04 | locus YNL271C, strain bni1, stronger effect = lower value 1.02 | locus YNL298W, strain CLA4, stronger effect = lower value 1.03 | locus YNL307C, strain MCK1, stronger effect = lower value 1.03 | locus YNL322C, strain KRE1 (second series), stronger effect = lower value 0.954 | locus YNR049C, strain mso1, stronger effect = lower value 0.983 | locus YNR052C, strain pop2, stronger effect = lower value 1.01 | locus YOL012C, strain htz1 0.992 | locus YOL147C, strain pex11, stronger effect = lower value 1.02 | locus YOR001W, strain rrp6, stronger effect = lower value 0.939 | locus YOR061W, strain CKA2, stronger effect = lower value 1.02 | locus YOR069W, strain VPS5, stronger effect = lower value 1.01 | locus YOR070C, strain gyp1, stronger effect = lower value 0.984 | locus YOR080W, strain dia2, stronger effect = lower value 0.97 | locus YOR083W, strain WHI5, stronger effect = lower value 1.01 | locus YOR106W, strain vam3, stronger effect = lower value 1 | locus YOR136W, strain idh2, stronger effect = lower value 1.01 | locus YOR144C, strain elg1, stronger effect = lower value 1.02 | locus YOR184W, strain ser1, stronger effect = lower value 1.03 | [7] 0.965 | locus YOR265W, strain rbl2, stronger effect = lower value 0.99 | locus YOR270C, strain vph1, stronger effect = lower value 0.926 | locus YOR290C, strain snf2, stronger effect = lower value 0.982 | locus YOR316C, strain cot1, stronger effect = lower value 1.02 | locus YPL051W, strain arl3, stronger effect = lower value 0.987 | locus YPL078C, strain atp4, stronger effect = lower value 0.988 | locus YPL106C, strain sse1, stronger effect = lower value 0.96 | locus YPL240C, strain hsp82, stronger effect = lower value 0.964 | locus YPL241C, strain CIN2, stronger effect = lower value 1.01 | [8] 0.977 | locus YPR119W, strain clb2, stronger effect = lower value 1.01 | locus YPR141C, strain kar3, stronger effect = lower value 1.02 | locus YPR163C, strain tif3, stronger effect = lower value 1.03 | locus YPR167C, strain met16, stronger effect = lower value 1.02 | strain wtn01, stronger effect = lower value 1
